Here are results for four compounds from PubChem BioAssay (EPA / NIEHS).

Experiment [1] has as its target Paired box protein Pax-6 (Homo sapiens) (UniProt P26367). In words: ATG_Pax6_CIS: Attagene CIS-FACTORIAL HepG2 Assay for human Paired Box 6 (PAX6) (AID 2282956). Conditions: HepG2 CIS-FACTORIAL PAX6 reporter transcription, RNA readout; actives raise or lower the signal. In outline: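 DMSO-referenced bidirectional fits of reporter mRNA fluorescence; HepG2 with transient cis-promoter MRTUs, 24 h post-dose, RT-PCR plus capillary electrophoresis detection.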

A short description of experiment [2]: ATG_PXRE_CIS: Attagene CIS-FACTORIAL HepG2 Assay for human Pregnane X Receptor Element (PXRE) (AID 2282957). Conditions: HepG2 Attagene CIS-FACTORIAL PXRE reporter, mRNA; actives raise or lower the signal. An outline of the steps:
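Bidirectional activity, baselined to DMSO, derived from reporter mRNA fluorescence (RT-PCR plus capillary electrophoresis) in HepG2 cells bearing cis-promoter reporter units, 24 h exposure.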

Experiment [3] can be described thus: ATG_PPRE_CIS: Attagene CIS-FACTORIAL HepG2 Assay for human Peroxisome Proliferator-activated Response Element (PPRE) (AID 2282958). As to conditions: HepG2 PPRE cis-element reporter, Attagene transcription factor profiling; actives raise or lower the signal. An outline of the steps: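 Read-out: fluorescent reporter mRNA fragments resolved by capillary electrophoresis after RT-PCR. HepG2 cells carried transiently transfected PPRE-driven cis reporter constructs and were dosed for 24 h; gain or loss of signal fitted relative to DMSO.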

Experiment [4] is described as follows: ATG_RORE_CIS: Attagene CIS-FACTORIAL HepG2 Assay for human RAR-related Orphan Receptor Element (RORE) (AID 2282959). Conditions: HepG2 Attagene cis-factorial RORE reporter, mRNA; actives raise or lower the signal. An outline of the steps: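 Readout: fluorescent reporter mRNA by RT-PCR plus capillary electrophoresis, 24 h after dosing transfected HepG2 cells. Endogenous transcription factor activity on a cis promoter element is measured. Gain or loss of signal fitted against DMSO.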

Experiment [5] can be described thus: ATG_Sox_CIS: Attagene CIS-FACTORIAL HepG2 Assay for human SRY-box transcription factor (SOX) (AID 2282960). As to conditions: HepG2 Attagene cis-factorial SOX reporter, mRNA; actives raise or lower the signal. An outline of the steps:
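Read-out: fluorescent RT-PCR products of SOX1-linked reporter transcripts resolved by capillary electrophoresis, fitted bidirectionally against DMSO. Transiently transfected HepG2 cells, 24 h after chemical exposure, endogenous transcription factor activity.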

The target in experiment [6] is Transcription factor Sp1 (Homo sapiens) (UniProt P08047). The experiment in a line: ATG_Sp1_CIS: Attagene CIS-FACTORIAL HepG2 Assay for human Specificity Protein 1 (Sp1) (AID 2282961). As to conditions: HepG2 Sp1 cis-reporter transcription, actives raise or lower the signal. An outline of the steps: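 Read-out: fluorescence of 6-FAM-labeled, HpaI-digested RT-PCR products separated by capillary electrophoresis. HepG2 cells carried transfected cis-element reporter units and were exposed to chemicals for 24 h; gain or loss of signal fitted relative to DMSO.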
Sequence of Transcription factor Sp1 (Homo sapiens) (P08047 whole entry, looked up): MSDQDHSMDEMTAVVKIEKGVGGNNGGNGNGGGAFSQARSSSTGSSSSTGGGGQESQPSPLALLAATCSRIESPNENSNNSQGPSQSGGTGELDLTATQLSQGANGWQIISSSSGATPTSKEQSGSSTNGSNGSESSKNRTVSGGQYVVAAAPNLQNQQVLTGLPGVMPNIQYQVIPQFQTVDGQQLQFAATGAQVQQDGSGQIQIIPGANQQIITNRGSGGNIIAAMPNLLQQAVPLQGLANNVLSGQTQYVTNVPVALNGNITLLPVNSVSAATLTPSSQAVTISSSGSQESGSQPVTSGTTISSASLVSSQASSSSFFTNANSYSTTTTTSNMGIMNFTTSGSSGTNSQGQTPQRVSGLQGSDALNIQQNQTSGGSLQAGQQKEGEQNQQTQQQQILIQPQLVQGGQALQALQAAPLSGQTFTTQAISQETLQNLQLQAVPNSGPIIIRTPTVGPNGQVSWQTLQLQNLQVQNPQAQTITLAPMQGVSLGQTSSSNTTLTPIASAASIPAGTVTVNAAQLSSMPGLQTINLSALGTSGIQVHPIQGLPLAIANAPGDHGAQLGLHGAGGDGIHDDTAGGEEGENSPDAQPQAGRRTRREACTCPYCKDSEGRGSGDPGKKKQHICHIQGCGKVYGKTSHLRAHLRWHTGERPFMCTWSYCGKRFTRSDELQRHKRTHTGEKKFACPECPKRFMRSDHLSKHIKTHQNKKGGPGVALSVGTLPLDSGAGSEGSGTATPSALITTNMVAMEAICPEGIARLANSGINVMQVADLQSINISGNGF

The nature of experiment [7]: ATG_SREBP_CIS: Attagene CIS-FACTORIAL HepG2 Assay for human Sterol Regulatory Element Binding (SREBP) (AID 2282962). As to conditions: HepG2 Attagene cis-factorial SREBP reporter, mRNA; actives raise or lower the signal. An outline of the steps:
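In this cis-format assay, HepG2 liver cells express reporters controlled by promoter elements responsive to native transcription factors. Exposure lasts 24 h; reporter mRNA fluorescence from capillary electrophoresis gives the signal, fitted bidirectionally against DMSO.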

Experiment [8] deals with Signal transducer and activator of transcription 3 (Homo sapiens) (UniProt P40763). The experiment in a line: ATG_STAT3_CIS: Attagene CIS-FACTORIAL HepG2 Assay for human Signal Transducer and Activator of Transcription 3 (STAT3) (AID 2282963). Conditions: HepG2, Attagene cis-factorial STAT3 reporter transcription; actives raise or lower the signal. In outline: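 HepG2, MRTU-transfected, 24 h dosing. RNA → RT → PCR → FAM label → HpaI → CE. Bidirectional fit vs DMSO.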
Sequence of Signal transducer and activator of transcription 3 (Homo sapiens) (P40763 whole entry, looked up): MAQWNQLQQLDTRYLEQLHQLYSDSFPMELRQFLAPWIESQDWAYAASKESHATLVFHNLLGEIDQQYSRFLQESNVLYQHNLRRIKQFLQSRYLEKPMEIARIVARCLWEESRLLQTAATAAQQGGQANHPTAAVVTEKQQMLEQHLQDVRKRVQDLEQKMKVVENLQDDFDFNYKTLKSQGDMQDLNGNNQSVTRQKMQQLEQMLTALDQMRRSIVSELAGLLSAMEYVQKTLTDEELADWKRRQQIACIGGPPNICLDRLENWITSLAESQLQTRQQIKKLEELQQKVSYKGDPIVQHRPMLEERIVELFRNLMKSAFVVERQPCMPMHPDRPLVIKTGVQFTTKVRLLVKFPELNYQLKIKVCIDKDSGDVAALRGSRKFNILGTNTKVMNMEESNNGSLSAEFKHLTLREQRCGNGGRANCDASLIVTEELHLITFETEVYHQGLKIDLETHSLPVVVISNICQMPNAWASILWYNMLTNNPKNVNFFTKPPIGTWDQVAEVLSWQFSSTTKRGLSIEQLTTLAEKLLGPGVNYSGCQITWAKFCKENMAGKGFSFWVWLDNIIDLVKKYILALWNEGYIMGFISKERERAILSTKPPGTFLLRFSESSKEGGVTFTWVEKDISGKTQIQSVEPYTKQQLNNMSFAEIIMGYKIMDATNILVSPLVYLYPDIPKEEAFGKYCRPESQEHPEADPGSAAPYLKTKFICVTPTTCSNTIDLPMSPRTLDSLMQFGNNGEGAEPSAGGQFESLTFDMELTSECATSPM

The nature of experiment [9]: ATG_TA_CIS: Attagene CIS-FACTORIAL HepG2 Assay for human TA Basal Promoter (AID 2282964). Conditions: HepG2 Attagene CIS-factorial TA basal promoter reporter; actives raise or lower the signal. An outline of the steps:
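HepG2 cells transiently transfected with multiplexed cis-promoter reporter units, dosed 24 h. Reporter mRNA measured by RT-PCR, 6-FAM labelling, HpaI digestion and capillary electrophoresis; bidirectional fit versus DMSO baseline, serving as background control.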

Experiment [10] in a line: ATG_TCF_b_cat_CIS: Attagene CIS-FACTORIAL HepG2 Assay for human T-Cell-Factor with beta-catenin (TCF/b-cat) (AID 2282965). Conditions: HepG2 TCF/beta-catenin cis-reporter transcription, actives raise or lower the signal. An outline of the steps: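 HepG2 cells transiently transfected with multiple cis-promoter-regulated reporter transcription units, so endogenous transcription factor activity is measured. Reporter mRNA read 24 hours after dosing by RT-PCR, fluorescent labelling and capillary electrophoresis; bidirectional fitting against DMSO.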

A short description of experiment [11]: ATG_TAL_CIS: Attagene CIS-FACTORIAL HepG2 Assay for human TAL Basal Promoter (AID 2282966).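 Note: background control endpoint measuring basal TAL promoter reporter mRNA not a specific factor.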 As to conditions: HepG2 Attagene cis-factorial TAL promoter reporter; actives raise or lower the signal. An outline of the steps:
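Human hepatoma HepG2 cells, transfected with promoter-regulated reporter units, were treated 24 h. Reporter transcript levels, measured through RT-PCR and capillary electrophoresis, were fitted for gain or loss relative to DMSO.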

For experiment [12], the target named is X-box-binding protein 1 (Homo sapiens) (UniProt P17861). In words: ATG_Xbp1_CIS: Attagene CIS-FACTORIAL HepG2 Assay for human X-box Binding Protein 1 (XBP1) (AID 2282972). As to conditions: HepG2 XBP1 cis-element reporter, Attagene multiplex; actives raise or lower the signal. In outline: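 Changes in reporter transcript abundance, read by RT-PCR and capillary electrophoresis, reflect endogenous transcription factor activity. Transfected HepG2 cells received compound for 24 hours; DMSO defined baseline for bidirectional analysis.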
Sequence of X-box-binding protein 1 (Homo sapiens) (P17861 whole entry, looked up): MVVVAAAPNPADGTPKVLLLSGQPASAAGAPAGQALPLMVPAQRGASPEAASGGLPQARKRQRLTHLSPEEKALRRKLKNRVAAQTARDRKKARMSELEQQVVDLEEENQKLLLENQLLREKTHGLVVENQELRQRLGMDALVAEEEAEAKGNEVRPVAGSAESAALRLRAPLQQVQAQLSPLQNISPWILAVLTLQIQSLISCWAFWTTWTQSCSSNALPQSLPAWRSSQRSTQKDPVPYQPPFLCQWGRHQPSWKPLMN

Experiment [13] is described as follows: ATG_M_19_TRANS: Attagene TRANS-FACTORIAL HepG2 Assay for M19 Transcription Factor (Internal Marker) (AID 2282974; active = hit-call score of the fitted dose curve at least 0.9, where 1 is the maximum). Conditions: HepG2 Attagene TRANS-FACTORIAL M19 internal marker reporter. An outline of the steps:
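24 h chemical exposure of transiently transfected HepG2 (MRTU library). RNA → oligo(dT) RT → PCR → 6-FAM labelling → HpaI cut → CE fluorescence. Positive-direction fit vs DMSO baseline; background internal-marker readout.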

The nature of experiment [14]: ATG_GAL4_TRANS: Attagene TRANS-FACTORIAL HepG2 Assay for GAL4 (Internal Marker) (AID 2282976; active = hit-call score of the fitted dose curve at least 0.9, where 1 is the maximum). Conditions: HepG2 Attagene TRANS GAL4 internal marker reporter. An outline of the steps: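 Liver HepG2 line bearing multiplexed GAL4-UAS reporter constructs; 24 h chemical treatment. Transcripts were quantified as fluorescent fragments on capillary electrophoresis after RT-PCR and HpaI cut, with activity fitted upward from DMSO.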

Experiment [15] is described as follows: ATG_TGFb_CIS: Attagene CIS-FACTORIAL HepG2 Assay for human Transforming Growth Factor (TGF) (AID 2282967). Conditions: HepG2 Attagene CIS TGFb reporter, mRNA transcription; actives raise or lower the signal. An outline of the steps:
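HepG2 cells transiently transfected with cis-promoter-driven multiplexed reporter units; 24 h compound exposure. Reporter mRNA measured by RT-PCR, 6-FAM labeling, HpaI digestion and capillary electrophoresis; bidirectional fit versus DMSO baseline.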

Experiment [16] deals with Estrogen receptor (Homo sapiens) (UniProt P03372). The experiment in a line: ATG_ERa_TRANS: Attagene TRANS-FACTORIAL HepG2 Assay for human Estrogen Receptor alpha (ERa) (AID 2282970; active = hit-call score of the fitted dose curve at least 0.9, where 1 is the maximum). Conditions: HepG2 Attagene TRANS ERa GAL4 reporter, mRNA. An outline of the steps: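 Signal derives from fluorescence of labelled reporter PCR fragments separated by capillary electrophoresis. HepG2 cells transiently carrying multiple GAL4-UAS reporter units were treated 24 hours, and induction above DMSO baseline was fitted as activity.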
Sequence of Estrogen receptor (Homo sapiens) (P03372 whole entry, looked up, the tested form may be a part): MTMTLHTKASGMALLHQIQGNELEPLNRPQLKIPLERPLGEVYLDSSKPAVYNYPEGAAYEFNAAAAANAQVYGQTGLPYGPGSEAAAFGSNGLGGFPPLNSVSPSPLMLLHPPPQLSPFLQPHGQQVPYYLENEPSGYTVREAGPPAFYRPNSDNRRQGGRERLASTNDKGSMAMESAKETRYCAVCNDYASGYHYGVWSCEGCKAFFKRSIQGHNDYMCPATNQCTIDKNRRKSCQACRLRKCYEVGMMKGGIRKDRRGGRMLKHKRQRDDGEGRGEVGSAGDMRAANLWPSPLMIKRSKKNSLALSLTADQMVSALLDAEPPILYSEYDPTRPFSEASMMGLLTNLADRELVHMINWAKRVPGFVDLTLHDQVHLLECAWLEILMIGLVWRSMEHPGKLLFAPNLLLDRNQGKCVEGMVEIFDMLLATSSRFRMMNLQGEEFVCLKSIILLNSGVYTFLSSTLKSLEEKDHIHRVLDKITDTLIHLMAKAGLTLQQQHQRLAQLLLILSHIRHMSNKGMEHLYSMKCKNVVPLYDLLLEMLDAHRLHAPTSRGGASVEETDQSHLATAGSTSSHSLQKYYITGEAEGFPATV

Experiment [17] is described as follows: ATG_VDRE_CIS: Attagene CIS-FACTORIAL HepG2 Assay for human Vitamin D Receptor Element (VDRE) (AID 2282968). Conditions: HepG2 VDRE cis-reporter transcription, actives raise or lower the signal. In outline: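 Steps: transfect HepG2 with multiple reporter transcription units; dose chemicals 24 h; isolate RNA; RT-PCR; label with 6-FAM primer extension; HpaI digest; capillary electrophoresis. Curves fitted both directions against DMSO.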

For experiment [18], the target named is Steroid hormone receptor ERR1 (Homo sapiens) (UniProt P11474). The experiment in a line: ATG_ERRa_TRANS: Attagene TRANS-FACTORIAL HepG2 Assay for human Estrogen-Related Receptor alpha (ERRa) (AID 2282971; active = hit-call score of the fitted dose curve at least 0.9, where 1 is the maximum). Conditions: HepG2 Attagene TRANS reporter, ERRa transactivation. In outline: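 Signal gain relative to DMSO for an ERRa-Gal4 chimeric receptor, read as reporter mRNA by RT-PCR/capillary electrophoresis. Human HepG2 liver cells, transient multiplex reporter transfection, 24 h chemical exposure.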
Sequence of Steroid hormone receptor ERR1 (Homo sapiens) (P11474 whole entry, looked up, the tested form may be a part): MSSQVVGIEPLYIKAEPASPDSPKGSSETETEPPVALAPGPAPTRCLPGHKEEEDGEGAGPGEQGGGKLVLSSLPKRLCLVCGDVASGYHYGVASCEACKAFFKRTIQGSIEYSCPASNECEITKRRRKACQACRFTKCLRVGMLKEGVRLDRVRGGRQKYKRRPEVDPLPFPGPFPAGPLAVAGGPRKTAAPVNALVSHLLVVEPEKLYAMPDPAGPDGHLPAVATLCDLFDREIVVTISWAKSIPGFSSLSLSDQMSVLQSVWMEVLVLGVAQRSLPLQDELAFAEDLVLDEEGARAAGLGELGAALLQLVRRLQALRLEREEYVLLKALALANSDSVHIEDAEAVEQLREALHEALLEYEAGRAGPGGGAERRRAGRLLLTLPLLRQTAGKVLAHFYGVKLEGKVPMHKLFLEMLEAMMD

The target in experiment [19] is Estrogen-related receptor gamma (Homo sapiens) (UniProt P62508). In words: ATG_ERRg_TRANS: Attagene TRANS-FACTORIAL HepG2 Assay for human Estrogen-Related Receptor gamma (ERRg) (AID 2282977; active = hit-call score of the fitted dose curve at least 0.9, where 1 is the maximum;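 note: hits increase reporter signal over DMSO so potencies reflect activators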). Conditions: HepG2 Attagene TRANS reporter, ERRg transactivation. In outline: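 Exogenous NR-Gal4 chimera activity measured as reporter transcript induction after 24 h in transiently transfected HepG2 cells. RNA reverse-transcribed, PCR-amplified, 6-FAM-labelled and resolved by capillary electrophoresis; increase over DMSO baseline.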
Sequence of Estrogen-related receptor gamma (Homo sapiens) (P62508 whole entry, looked up, the tested form may be a part): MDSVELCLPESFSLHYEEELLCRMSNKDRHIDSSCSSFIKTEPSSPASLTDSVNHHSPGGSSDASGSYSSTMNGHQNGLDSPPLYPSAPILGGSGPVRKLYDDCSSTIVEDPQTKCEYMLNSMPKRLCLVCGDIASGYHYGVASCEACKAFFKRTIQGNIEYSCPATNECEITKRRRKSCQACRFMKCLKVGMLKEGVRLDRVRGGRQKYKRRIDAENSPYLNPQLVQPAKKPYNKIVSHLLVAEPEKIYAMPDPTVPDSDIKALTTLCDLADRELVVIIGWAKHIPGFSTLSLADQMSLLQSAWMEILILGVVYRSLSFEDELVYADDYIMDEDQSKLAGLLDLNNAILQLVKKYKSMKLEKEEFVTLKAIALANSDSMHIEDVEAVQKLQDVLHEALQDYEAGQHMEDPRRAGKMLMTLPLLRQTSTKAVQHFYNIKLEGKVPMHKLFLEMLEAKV

Records with an inconclusive call do not appear. Activity calls are given as the source filed them. Rule for the calls, unless noted: active = hit-call score of the fitted dose curve at least 0.9, where 1 is the maximum; inactive = score below 0.9.

Sequence of Paired box protein Pax-6 (Homo sapiens) (P26367 whole entry, looked up): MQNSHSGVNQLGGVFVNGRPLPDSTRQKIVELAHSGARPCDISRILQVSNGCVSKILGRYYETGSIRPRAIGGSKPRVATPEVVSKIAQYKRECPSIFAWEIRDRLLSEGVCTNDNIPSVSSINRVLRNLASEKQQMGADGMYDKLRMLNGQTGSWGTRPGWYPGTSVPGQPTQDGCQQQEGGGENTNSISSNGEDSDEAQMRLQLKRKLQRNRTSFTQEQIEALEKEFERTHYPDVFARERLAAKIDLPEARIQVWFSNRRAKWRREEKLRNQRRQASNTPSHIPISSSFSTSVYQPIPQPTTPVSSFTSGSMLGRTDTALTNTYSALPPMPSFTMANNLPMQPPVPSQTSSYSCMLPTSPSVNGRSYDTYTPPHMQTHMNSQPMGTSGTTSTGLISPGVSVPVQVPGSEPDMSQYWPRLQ

For `CO[Si](CCC1CCC2OC2C1)(OC)OC` (stereo not drawn), the result in experiment [1], in [2], in experiment [3], in experiment [4], in experiment [5] and in [6] was inactive. Also, the outcome in [7], in [8], in experiment [9], in [10], in [11] and in [12] was inactive. For the same compound, the call in experiment [13] and in experiment [14] was inactive.
As to `CC(C)(C)c1ccc(-c2ccc(C(C)(C)C)cc2)cc1`, the compound was classed as inactive in experiment [1], in [2], in experiment [3], in experiment [4], in experiment [5] and in [6]. In addition, the compound was classed as inactive in [7], in [8], in experiment [9], in experiment [10], in [11] and in experiment [15]. The compound was called inactive in [16] and in [12].
What is called AC50 is the concentration giving half of the maximal activity seen. For the compound `CCCCCCCCCCCCCCCC[N+](C)(C)CC`, the compound was called inactive in [1], in experiment [2], in experiment [3], in experiment [5], in [6] and in [7]. The call in [8], in experiment [9], in experiment [15], in [18] and in experiment [12] was inactive. Further, the AC50 in [4] was 8.95 µM (active); in experiment [10], 5.99 µM (active); in experiment [17], 9.07 µM (active); in [19], 9.59 µM (active).
Turning to `COCCOCCOCCOCCOC`, the compound was classed as inactive in [1], in experiment [2], in experiment [3], in experiment [4], in experiment [5] and in experiment [6]. The compound was classed as inactive in experiment [7], in experiment [8], in experiment [9], in [10], in experiment [11] and in [15]. Further, the outcome in [17], in experiment [12] and in experiment [14] was inactive.
